Read-outs that look alike come from different tables or passages of the source.
How the values were obtained:
CDK8 = conditions: concentration: 1 μM, replicates: in singlicate; n = 1
CDK9 = conditions: concentration: 1 μM, replicates: in singlicate; n = 1
CDKL1 = conditions: concentration: 1 μM, replicates: in singlicate; n = 1
CDKL2 = conditions: concentration: 1 μM, replicates: in singlicate; n = 1
CDKL3 = conditions: concentration: 1 μM, replicates: in singlicate; n = 1
CDKL5 = conditions: concentration: 1 μM, replicates: in singlicate; n = 1
CHEK1 = conditions: concentration: 1 μM, replicates: in singlicate; n = 1
CHEK2 = conditions: concentration: 1 μM, replicates: in singlicate; n = 1
CIT = conditions: n = 1
CLK1 = conditions: concentration: 1 μM, replicates: in singlicate; n = 1
[1] = concentration: 1 μM, replicates: in singlicate
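Further: KINOMEscan kinase panel screen.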

Structure (SMILES)	%Inh (CDK8)	%Inh (CDK9)	%Inh (CDKL1)	%Inh (CDKL2)	%Inh (CDKL3)	%Inh (CDKL5)	%Inh (CHEK1)	%Inh (CHEK2)	%Inh (CIT; [1])	%Inh (CLK1)	%Inh (CIT; 1 µM)
COc1cccc(-c2ccc3c(NC(=O)C4CC4)n[nH]c3n2)c1 [SB-710903]	50%	0%	0%	67%	0%	0%	0%	0%	5%	15%	–
O=C(Nc1cccc(Oc2ccc3nc(NC(=O)C4CC4)cn3n2)c1)c1ccccc1C(F)(F)F	26%	0%	43%	26%	0%	7%	0%	11%	63%	26%	–
Nc1ncc(-c2cccnc2)c2scc(-c3ccc4c(c3)CCN4C(=O)Cc3ccccc3)c12 [GSK683281]	36%	0%	26%	29%	0%	7%	18%	0%	49%	36%	–
O=C(Nc1cccc(-c2nn3ncccc3c2-c2ccnc(Nc3ccccc3)n2)c1)c1c(F)cccc1F [GSK198271]	0%	4%	3%	30%	0%	6%	5%	0%	29%	27%	–
CCS(=O)(=O)c1ccc(OC)c(Nc2nccc(-c3c(-c4cccc(NC(=O)c5c(F)cccc5F)c4)nn4ncccc34)n2)c1 [GSK326180]	16%	0%	6%	15%	0%	0%	10%	0%	8%	40%	–
CN(C)Cc1ccc(-c2ccc3c(Nc4ccc(Oc5ccccn5)cc4)ccnc3c2)o1 [GW567148]	4%	0%	0%	11%	0%	0%	0%	82%	0%	0%	–
Nc1n[nH]c2cnc(-c3ccccc3)cc12 [SB-642124]	0%	53%	1%	58%	0%	0%	0%	0%	19%	69%	–
O=C(Nc1cccc(-c2nn3ccccc3c2-c2ccnc(Nc3cccc(F)c3)n2)c1)c1c(F)ccc(F)c1Cl [GSK357952]	6%	0%	15%	25%	0%	0%	15%	0%	7%	24%	–
Cl.Cl.NCC(NC(=O)c1cc(-c2ccccc2)c(-c2ccnc3[nH]ccc23)s1)c1ccccc1 (centres unmarked) [GSK1321561]	30%	0%	8%	24%	58%	0%	0%	0%	99.9%	33%	–
Clc1ccc(-c2nn3ncccc3c2-c2ccnc(Nc3ccc4c(c3)OCCO4)n2)cc1 [GW829116]	20%	0%	0%	4%	0%	0%	0%	2%	89%	0%	–
Cl.NC(=O)c1cccc(Nc2nccc(Nc3ccc(Oc4c(Cl)cccc4Cl)c(Cl)c3)n2)c1 [GW659009]	18%	0%	0%	15%	0%	0%	1%	0%	9%	46%	–
COc1ccc(Nc2nccc(N3CCC(NC(=O)Nc4cccc(OC)c4)C3)n2)cc1 (centres unmarked) [GSK1379742]	72%	0%	0%	49%	0%	0%	0%	0%	14%	26%	–
CCc1ccc(-c2ccc3c(c2)-c2c(cnn2C)S(=O)(=O)N3C)cc1	0%	0%	0%	0%	20%	0%	0%	0%	8%	22%	–
Cc1ccc(C)c(NC(=O)NC2CCN(c3ccnc(Nc4ccc(F)cc4)n3)C2)c1 (centres unmarked) [GSK1379720]	21%	0%	1%	35%	0%	0%	0%	0%	0%	23%	–
Cn1cc(-c2[nH]c3cc(NC(=O)[C@H](N)C4CCCCC4)cc4c3c2C=NNC4=O)cn1	0%	0%	16%	0%	18%	0%	98.4%	96.6%	97.5%	56%	–
COc1cccc(NC(=O)NC2CCN(c3ccnc(Nc4cc(OC)c(OC)c(OC)c4)n3)C2)c1 (centres unmarked) [GSK1379763]	39%	10%	0%	52%	0%	0%	0%	54%	23%	12%	–

Structure (SMILES)	%Inh (CDK8)	%Inh (CDK9)	%Inh (CDKL1)	%Inh (CDKL2)	%Inh (CDKL3)	%Inh (CDKL5)	%Inh (CHEK1)	%Inh (CHEK2)	%Inh (CIT; [1])	%Inh (CLK1)	%Inh (CIT; 1 µM)
O=C(O)C(F)(F)F.O=C(O)C(F)(F)F.O=c1[nH]ccc2nc(N[C@@H]3CCCNC3)nc(Nc3ccc(S(=O)(=O)N4CCOCC4)cc3)c12 [GSK2177277]	0%	17%	64%	45%	0%	42%	100%	74%	76%	76%	–
Nc1ncc(-c2ccc3nccc(-c4ccncc4)c3c2)cc1S(=O)(=O)N1CCOCC1 [GSK1627798]	4%	0%	0%	4%	0%	0%	0%	0%	7%	63%	–
COc1cc(Nc2nccc(N3CCC(NC(=O)Nc4cccc(C(C)=O)c4)C3)n2)cc(OC)c1OC (centres unmarked) [GSK1379753]	27%	0%	17%	46%	0%	0%	0%	0%	11%	16%	–
CCn1c(-c2nonc2N)nc2c(C#CC(C)(C)O)ncc(OCCCCN)c21.O=C(O)C(F)(F)F.O=C(O)C(F)(F)F [GSK507274]	0%	0%	0%	53%	0%	10%	2%	0%	–	21%	100%
Cc1ccc(S(=O)(=O)Nc2ccc(Nc3nccc(Nc4cccc5[nH]ncc45)n3)cc2)cc1 [GSK581271]	13%	0%	2%	22%	0%	0%	0%	0%	28%	85%	–
O=C(Nc1cccc(-c2nn3ccccc3c2-c2ccnc(Nc3cccc(C(F)(F)F)c3)n2)c1)c1c(F)cccc1F [GSK292658]	14%	0%	0%	24%	0%	0%	10%	0%	44%	23%	–
COC(=O)Nc1nc2ccc(Oc3ccc(NC(=O)Nc4cc(C(F)(F)F)ccc4F)cc3)cc2n1C.Cl [GW692089]	77%	0%	2%	40%	0%	0%	0%	58%	100%	7%	–
O=C(Nc1n[nH]c2nc(-c3ccc(O)cc3)ccc12)C1CC1 [SB-710363]	0%	36%	39%	96.6%	44%	41%	0%	4%	29%	15%	–
CN(c1ccc(NC(=O)Nc2cc(C(F)(F)F)ccc2F)cc1)c1ccnc(Nc2ccc(S(N)(=O)=O)cc2)n1 [GW809893]	98.9%	93.5%	80%	99.9%	99.4%	26%	0%	20%	57%	47%	–
Nc1ncnc2c1nc(-c1ccccc1)n2-c1ccccc1 [SKF-97293]	0%	0%	3%	0%	7%	14%	4%	11%	11%	15%	–
CN1CCN(Cc2cccc(-c3ccc4c(Nc5ccc(Oc6ccccc6)cc5)ccnc4c3)c2)CC1 [GW578342]	30%	0%	0%	0%	0%	0%	0%	38%	11%	11%	–
COc1cc(Nc2nccc(-c3c(-c4cccc(NC(=O)c5c(F)cccc5F)c4)nn4ncccc34)n2)cc(OC)c1OC [GSK327238]	4%	0%	20%	13%	62%	10%	0%	14%	71%	23%	–
CC(=O)N1CCN(c2ccc(Nc3nccc(-c4sc(C(C)C)nc4-c4cccc(NS(=O)(=O)c5cccc(Cl)c5)c4)n3)cn2)CC1 [GSK1660437]	7%	68%	31%	99%	0%	73%	1%	0%	71%	11%	–
c1ccc(-c2n[nH]cc2Nc2ccnc3ccccc23)nc1 [GW694077]	30%	0%	3%	31%	0%	0%	0%	18%	61%	98.2%	–
O=C(Nc1n[nH]c2cc(-c3ccoc3)ccc12)C1CC1 [SB-738481]	11%	2%	18%	87%	10%	50%	0%	6%	0%	23%	–
CSc1cccc2c(-c3ccncn3)c(-c3ccc(F)cc3)nn12 [GW514786]	37%	0%	6%	31%	0%	3%	81%	0%	79%	18%	–

— publication PMC5540273 (PLoS ONE, 2017)
